Common to all, as to assay: NCI-60 one-dose screen, 48 h (100 = growth as untreated, 0 = no growth, -100 = all killed)
Holding throughout (conditions): 10 µM unless noted

The subject of experiment [1] is NCI-H23 lung.
Experiment [2] has as its system NCI-H226 lung.
For experiment [3], the system named is NCI-H322M lung.
In experiment [4] the test system is HOP-62 NSCLC.
Experiment [5] deals with NCI-H460 lung.
The subject of experiment [6] is HOP-92 NSCLC.
The test system of experiment [7] is NCI-H522 lung.
Experiment [8] concerns A549/ATCC NSCLC.
Experiment [9] concerns 786-0 renal.
Experiment [10] concerns COLO 205 colon.

The text below walks through data of PubChem BioAssay (NCI).

The panel holds about 83,000 compounds, 20% with a hit somewhere; the sample as a whole holds those more often.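 A percent growth of 40 corresponds to 60% growth inhibition; 0 means no net growth; -100 means all cells died. Active threshold: below 10.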 Values without a mark were called inactive. Active and inactive are the calls of the source.

With `COc1cc(-n2nc(C(=O)Nc3ccc(C(=O)O)cc3)nc2-c2ccccc2)cc(OC)c1OC`, the growth in experiment [1] was 97.4%; in experiment [2], 103%; in experiment [3], 24.5%; in experiment [4] it was 85.1%; in experiment [5], 115%; in [6] it was 83.5%. Moreover, the growth in [7] was 55.9%; in experiment [8] it was 74.7%; in experiment [9] it was 92.1%; in experiment [10] it was 104%.
Turning to `c1ccc2nc(-c3ccc4ccccc4n3)ccc2c1`, the growth is 88.5% in experiment [1]; 85.9% in [2]; 95.8% in [3]; 82.8% in [4]; 103% in experiment [5]; 83% in experiment [6]. Moreover, the growth in experiment [7] was 70%; in experiment [8] it was 102%; in [10], 106%.
Take `CCC1CCc2nc3sc(C(=O)Nc4ccccc4F)c(N)c3cc2C1` (stereo not given): the growth in [1] was 78.2%; in experiment [2], 89.8%; in experiment [3], 92.8%; in experiment [4] it was 76.4%; in experiment [5], 75.4%; in experiment [6], 58.3%. Also, the growth was 71.9% in [7], 79.5% in experiment [8], 91.4% in [9] and 64.2% in [10].
For the molecule `O=C(Nc1cccc(C(F)(F)F)c1)Nc1ccc(OCc2nnc(-c3ccccc3)o2)c(F)c1`, the growth was 35.7% in experiment [1]; 56.3% in experiment [2]; 61.6% in [3]; 56.1% in [4]; 6.12% (active) in experiment [5]; -8.2% (active) in [6]. Further, the growth was 1.68% (active) in experiment [7], 29.9% in experiment [8], 60.4% in experiment [9] and 32.6% in [10].
Take `C=C1C(=O)O[C@H]2[C@H]1CC/C(COC(=O)NCCc1ccc(OC)cc1)=C\CC[C@@]1(C)O[C@@H]21`: the growth in experiment [1] is 66.6%; in [2], 0.324% (active); in experiment [3], 88.4%; in experiment [4], 62.6%; in experiment [5], 68.7%; in [6], 21.9%. The growth is -64.6% (active) in experiment [7], 64.1% in [8], -31.9% (active) in [9] and -52.6% (active) in experiment [10].
With `Cc1c(C(=O)NCc2ccccc2)[n+](=O)c2cc(F)ccc2n1[O-]`, the growth was 90.1% in [1]; 103% in experiment [2]; 117% in experiment [3]; 94.8% in [4]; 109% in experiment [5]; 64.3% in [6]. Also, the growth in experiment [7] was 90.9%; in [8], 109%; in [9] it was 101%; in [10], 123%.
As to `COc1cc(Cn2c(SCC(=O)Nc3cc(OC)c(OC)c(OC)c3)nc3ccccc3c2=O)cc(OC)c1OC`, the growth was 77.1% in [1]; 57.7% in experiment [2]; 82.1% in experiment [3]; 42.8% in experiment [4]; 57.8% in experiment [5]; 39.8% in [6]. For the same molecule, the growth in experiment [7] is 34%; in experiment [8], 62.9%; in experiment [9] it was 73.6%; in experiment [10], 109%.
Regarding `CS(=O)(=O)N(c1cc(-c2ccc3ncnc(Nc4cccc(Cl)c4)c3c2)cnc1Cl)S(C)(=O)=O`, the growth in experiment [1] was 18.3%; in experiment [2], 30.1%; in experiment [3], -1.94% (active); in experiment [4] it was 19.2%; in experiment [5] it was 14.1%; in experiment [6] it was -20.5% (active). Besides, the growth in [7] was 19.6%; in experiment [8], 9.62% (active); in experiment [9], 17.5%; in experiment [10], 2.1% (active).
Turning to `CCCC1OC(c2ccc(C(C)C)cc2)OCC1CC` (stereo not given), the growth is 98.8% in experiment [1]; 100% in experiment [2]; 98% in [3]; 74% in [4]; 123% in experiment [5]; 101% in experiment [6]. The growth is 87.2% in experiment [7], 75.8% in experiment [8] and 99.6% in [10].
With `COc1cc(C2CC(c3c(C)[n+]([O-])c4ccccc4[n+]3[O-])=NN2)cc(OC)c1OC` (stereo not given), the growth was 99.6% in experiment [1]; 100% in experiment [2]; 119% in experiment [3]; 106% in [4]; 112% in experiment [5]; 87.8% in experiment [6]. Moreover, the growth in experiment [8] is 113%; in experiment [9] it was 102%.
Turning to `COC(=O)c1cc(-c2cccs2)c(C#N)c(N)c1C#N`, the growth in experiment [1] is 96.7%; in experiment [2], 101%; in [3] it was 99.8%; in experiment [4] it was 90.3%; in [5] it was 104%; in [6], 94.2%. In addition, the growth in [7] is 95.4%; in [8], 101%; in experiment [9], 100%; in [10], 109%.
With `Cc1cc(C(=O)O)c(N)c(C)n1`, the growth was 100% in [1]; 118% in [2]; 106% in experiment [3]; 106% in experiment [4]; 108% in experiment [5]; 93.2% in [6]. The growth in [7] is 107%; in [8], 108%; in experiment [9], 104%; in [10] it was 119%.
Consider `O=C1OC(c2ccccc2)=N/C1=C\c1ccc([N+](=O)[O-])cc1`, for which the growth in [1] was 100%; in [2], 93.6%; in experiment [3], 96.2%; in experiment [4], 90.1%; in experiment [5], 94.6%; in experiment [6] it was 87.1%. Further, the growth in experiment [7] is 94.9%; in experiment [8], 120%; in experiment [9] it was 98.6%; in experiment [10], 109%.
For `COc1cc(CNC(=O)CCSc2nc3ccccc3c(=O)n2Cc2cc(OC)c(OC)c(OC)c2)cc(OC)c1OC`, the growth was 51.6% in experiment [1]; 70% in experiment [2]; 60.1% in experiment [3]; 29.3% in experiment [4]; 13.7% in experiment [5]; 44.6% in experiment [6]. In addition, the growth in experiment [7] is 10.2%; in experiment [8] it was 35%; in experiment [9], 56.1%; in [10] it was 25.8%.
Turning to `CCC(C)NCC(=O)O` (stereo not given), the growth in experiment [1] was 108%; in [2], 92.6%; in experiment [3], 118%; in experiment [4], 98.2%; in experiment [5] it was 108%; in [6] it was 109%. The growth in [7] is 78.7%; in experiment [8], 105%; in experiment [9], 103%; in [10], 107%.
Consider `CC(C)(C)OC(=O)N[C@@H](Cc1ccccc1)C(=O)N(Cc1ccccc1)C1(C(=O)NCc2ccccc2)CCN(Cc2ccccc2)CC1`, for which the growth was 49.3% in experiment [1]; 70% in [2]; 64.3% in experiment [3]; 56.2% in experiment [4]; 26.6% in experiment [5]; -8.51% (active) in experiment [6]. Besides, the growth in [7] is 43.7%; in experiment [8], 24.8%; in [9], 51.7%; in experiment [10] it was 16.3%.
Consider `Oc1ccc(N=Cc2ccccc2)cc1`, for which the growth in experiment [1] was 88.5%; in [2], 111%; in [3], 103%; in experiment [4], 115%; in [5], 102%; in experiment [6], 51.9%. Also, the growth in experiment [7] was 67.7%; in [8] it was 103%; in experiment [10], 113%.
Consider `COc1ccc(S(=O)(=O)Nc2cc(/C=C\c3cc(OC)c(OC)c(OC)c3)cc(OC)c2OC)cc1OC`, for which the growth was 31.4% in experiment [1]; 66.6% in experiment [2]; 55.2% in experiment [3]; 52.3% in [4]; 11.4% in [5]; 43.3% in [6]. The growth was 37.4% in experiment [7], 34% in experiment [8], 18% in experiment [9] and -47.4% (active) in experiment [10].
On to `NS(=O)(=O)c1ccc(CN2C(=O)c3cccc4cccc(c34)C2=O)cc1`, for which the growth was 107% in [1]; 86.1% in experiment [2]; 93% in [3]; 81.8% in [4]; 110% in [5]; 82.7% in [6]. The growth was 89.9% in experiment [7], 92.1% in experiment [8], 99.2% in experiment [9] and 99.4% in [10].
As for `CC(Br)C(Br)c1cc2c(cc1Br)OCO2` (stereo not given), the growth in experiment [1] is 96.4%; in experiment [2], 99.3%; in [3], 87.5%; in [4], 68%; in experiment [5], 126%; in [6] it was 106%. Besides, the growth in experiment [7] was 87.2%; in [8] it was 72.4%; in experiment [10], 90.2%.
On to `O=C1NC(Cc2c[nH]c3ccccc23)C(=O)N1Cc1ccc(Cl)cc1` (stereo not given), for which the growth in experiment [1] was 107%; in experiment [2] it was 95.5%; in [3], 104%; in experiment [4], 103%; in experiment [5], 110%; in experiment [6], 85.8%. In addition, the growth in experiment [7] is 86.7%; in experiment [8] it was 105%; in experiment [9], 110%; in experiment [10], 96.9%.
Regarding `CC/C=C\C[C@H]1C/C=C2/C(=O)C(Cl)=C[C@@H]2C/C=C\CCCC(=O)O1`, the growth was -34.1% (active) in experiment [1]; -11% (active) in [2]; 0.0936% (active) in experiment [3]; -14.8% (active) in [4]; -43% (active) in experiment [5]; -56.8% (active) in [6]. Also, the growth in [8] is -9.19% (active); in experiment [9], -80.7% (active); in experiment [10], -59.9% (active).
Take `Clc1ccc(-c2nc(-c3ccco3)cn3ccnc23)cc1`: the growth was 61% in [1]; 46.3% in [2]; 11.4% in experiment [3]; 31.4% in [4]; 14.5% in [5]; 34.7% in [6]. Also, the values for the growth in experiment [8], in [9] and in [10] were -1.62% (active), -41.1% (active) and 75%, respectively.
With `Cc1cc2c(c(=O)o1)C(c1ccc(OC(=O)N3CCOCC3)cc1)C(C#N)=C(N)O2` (stereo not given), the growth is 97.4% in [1]; 104% in experiment [2]; 93.1% in [3]; 89.6% in experiment [4]; 107% in experiment [5]; 113% in experiment [6]. Besides, the growth in experiment [8] is 100%; in [9] it was 99.2%; in experiment [10], 118%.
In the case of `Cc1ccc(S(=O)(=O)OCC(=O)Nc2ccc(C(=O)O)c(O)c2)cc1`, the growth in [1] was 131%; in experiment [2], 126%; in experiment [3], 104%; in experiment [4], 100%; in [5], 103%; in experiment [6], -60.6% (active). In addition, the values for the growth in [8], in [9] and in [10] were 101%, 108% and 131%, respectively.
Regarding `O=S(=O)(NCCNc1cc(-c2cn(-c3ccccc3)nc2-c2ccccc2)ccn1)c1cccc2ccccc12`, the growth in experiment [1] was 49.8%; in [2], 48%; in [3] it was 68.7%; in experiment [4], 68.2%; in [5] it was 44.4%; in [6], 2.24% (active). For the same molecule, the figures for the growth in experiment [8], in [9] and in experiment [10] were 42.3%, 49.7% and 8.28% (active), respectively.
For the molecule `Clc1nc(-c2cccnc2)nc2sc3c(c12)CCCCCC3`, the growth was 99.5% in experiment [1]; 98.6% in experiment [2]; 102% in experiment [3]; 97.5% in experiment [4]; 107% in experiment [5]; 86.2% in experiment [6]. In addition, the figures for the growth in [8], in [9] and in experiment [10] were 94.8%, 101% and 107%, respectively.
Take `CCC(c1ccc(OC)cc1)C(CC)c1ccc(OCC[N+](C)(C)C)cc1` (stereo not given): the growth in [1] is 48.8%; in [2], 49.8%; in [3] it was 89.6%; in experiment [4] it was 73.9%; in experiment [5], 59%; in experiment [6], 9.93% (active). In addition, the growth in [8] was 74.3%; in experiment [9] it was 88%; in experiment [10], -74.7% (active).
`Cc1ccccc1C(=O)c1ccccc1C(=O)O`: the growth in [1] is 100%; in experiment [2], 110%; in experiment [3], 108%; in experiment [4], 106%; in [5], 111%; in experiment [6], 105%. Moreover, the growth in [8] is 103%; in experiment [9], 97.9%.
